According to the supplement of paper PMC11417369:
Whole data set: some 25,000 sequences, median “ln(normalized median fluorescence intensity)” near 6.7, cut for the highest 2% near 10. What follows is part of a selection rich in the highest values, with near analogues and random picks from the rest.

Tested on: PfHDP1 homeodomain (GST-tagged)
Assay: gcPBM binding intensity (ln(normalized median fluorescence intensity)); higher = stronger DNA binding
Method in brief: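 Binding intensity is defined as the maximum Masliner-normalised natural-log median intensity across replicate spots for either probe orientation. It was measured on an Agilent 4 × 180k array of primer-extended double-stranded 36-bp intergenic genomic probes and negative controls, to which GST-tagged P. falciparum DNA-binding domains made in E. coli were applied for 1 h in 1× PBS with 1% milk, 0.2 mg/ml BSA, 0.5% salmon testes DNA and 0.03% Triton X-100. Detection was by Alexa488 anti-GST antibody and scanning at 488 nm.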

Sequence	gcPBM binding intensity (ln)
TGAAATTTGTTATATGCATGTAAAATATTACGACGA [TGCATGCA_site201]	6.59
TATATACATATATATACACACATATATATATTTTAT [CACACA_site3788]	6.65
AATTAAAAAATTTATGCACACTTTAAAAAAAAAAAA [CACACA_site5962]	9.66
ATTTTAAATGTTATGCGTACATATTAATCCTACTTA [XGTACX_site1344]	6.69
ATAACATGAACATATGTTACACAAACATACATACAT [XGTACX_negctrl_site365]	6.77
AAATAATAAAAAAAATGTACACGTAAATATTATATT [XGTACX_site8125]	6.99
TATTGTCTTGTATATGCATGTAGACCAAATATGTAA [TGCATGCA_site9]	6.42
ATAAACATGGAAATGTATTAAAAGCAAGTATATAAA [XGTACX_negctrl_site516]	6.66
AGTAGTCTGGAGAAGAGTACATAGTATCTGGTAGCT [XGTACX_site2017]	6.4
ATATTCTAAATAAAGGGTACACAAAAATAATTAAAG [XGTACX_site5529]	6.9
TATATATAATATTATACACACATATATGCATAATAT [CACACA_site54]	7.56
TATAAGGCAATAATAGTGCACTAAGATATATAATGA	10.7
GGCGTATGTGTATATACACACCCACGTATATATATA [CACACA_site9046]	8.02
TTATTTACATCAAGTACATGCAGTAAAAAAAAAAAA [TGCATGCA_site351]	6.41
ATCATATTTATATTGGTGCATTATGCATGAAATTTA [GTGCAC_site9571]	10.6
CTATATTATTTTTCTTGTACGTAGGAAATATAGCTA [XGTACX_site6176]	6.45
AATATTGCACCATTTTGTACATAATATATTCAAATA [XGTACX_site475]	10.3
TTTTGAATATTTGGTCGTACGTAAAAATAGATAATT [XGTACX_site5755]	6.75
GTATTCATTCCTTGAGTGCAATTGCAATAAATAAAA	10.7
ATCTGTACAGTTTTTGCACACATATAAATAAAAAAA [CACACA_site9198]	10.7
CAGAATAATTTTATCGGTACACACTGTATGCATAAT [XGTACX_site736]	6.88
ATATTTATTTATATTACACACATGTGCAATTAAACT [CACACA_site6928]	10.7
AAAAATAATGCACATATATATAATATGTATATGTAT [CACACA_negctrl_site443]	11.1
AATCATATTAGTATGGTGCAACATATATAAATATAT	11

Sequence	gcPBM binding intensity (ln)
ACGCACGAAATAAATACATGCATATTGTAAAAATTA [TGCATGCA_site310]	8.99
CCCATGCATTTTTGCACACACATATATTTATAAATA [CACACA_site6785]	10.7
AAAAAATAAAAAGATACACACATATGTATAATATAC [CACACA_site1496]	6.83
AATTAACAAAGACACACACACACACGCACAAAAAAA [CACACA_site6388]	7.33
AATATAAATATTAAAACACACATAAAAAGATTATTA [CACACA_site1764]	6.29
TTAATTATATTATGCACACACAATTGGAAAAAAAAT [CACACA_site1958]	10.2
AAAAAATATATTTGCACACTCAAAAAAAAAAAAAAA [CACACA_site859]	10.3
GAACACTAATAATGTTGTACACGTAATTATATATTT [XGTACX_site777]	6.53
AAAGTAAAAAAAAAAACATGCACATATTTACTTTAT [TGCATGCA_site849]	7.94
TATATATATTTCCAGTGTACTTATTTTTTAATCAAT [XGTACX_site8220]	6.7
TAATGTATTATATTTTGTTTTCTTCCACCAAAAAAA [XGTACX_negctrl_site64]	6.41
GATTTATACAAATATGTACACACTAATTATATATTA [CACACA_site8045]	6.9
AAATCGTGCACGGACACATGCAGTAGCCGAGAATTA [TGCATGCA_site733]	11.1
TATGTCAATTTTCATACATGCGCATAATCTTTATTT [TGCATGCA_site807]	7.53
TAAAGAAACTATTCAACACACGGTCTAATTATTACA [CACACA_site1064]	6.15
TTATGTAGTATAATGAGTACTAAATATAGATATGTT [XGTACX_site6335]	6.56
AGTGAGAAATACATAATAATACATTATGTGCATATT [XGTACX_negctrl_site247]	10.7
AAAGGATTTATACTAGTGCAAAAATATAAAAATATA	9.12
TATAAATATAAATACACACACACATCAATACAGATA [CACACA_site5850]	6.87
TTTTGTTATAAATAATGTACATATTTATTTAAAATT [XGTACX_site6610]	6.25
TGTATATAATCGAGTGCACACACAAAAAAAAAGTGA [CACACA_site8417]	10.1
TCATACATTTTCCTTGCACACATTTATAATTAATGG [CACACA_site4511]	8.55
TGTATTAAATTTTGAACACACAAAATAAAACATATA [CACACA_site1672]	6.54
